In PubChem BioAssay (NCATS):
Results filed as inconclusive are left out. Activity calls are given as the source filed them. Calls follow the shape of the dose curve; as a rule, active = well fitted cell-killing curve with a large enough effect; inconclusive = small, poorly fitted or top-dose-only effect, or effect the other way; inactive = no such curve, though single readings can be large or run the other way.

experiment: qHTS assay to identify small molecule inhibitors of chordoma cells - UCH-1 (AID 1259355); conditions: UCH-1 chordoma viability, CellTiter-Glo, 48 h, combination, with auranofin plus four topoisomerase inhibitors; series mostly up to 46.1 µM; activity, negative = inhibition: at the top concentration; also: nearly all actives have a fitted effect of over 55% in size
Summary of the method: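 800 cells/well, overnight attach; compounds pinned at 15 concs, then auranofin/camptothecin/doxorubicin/rubitecan/topotecan combo added; 48hr 37 C, 5% CO2; CellTiter-Glo, 30min RT, luminescence.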
% is scaled to controls: 0 for no effect and ±100 for the full control effect.

Compound | activity, negative = inhibition | Potency
O=C(CCN1CCN(CCO)CC1)N1c2ccccc2Sc2ccc(C(F)(F)F)cc21 | -17% (inactive) | –
O=C(Nc1ccc(C(=O)O)c(O)c1)c1ccccc1 | -20.4% (inactive) | –
CC1(C)[C@@H](O)CC[C@]2(C)[C@H]3C(=O)C=C4[C@@H]5C[C@@](C)(C(=O)O)CC[C@]5(C)CC[C@@]4(C)[C@]3(C)CC[C@@H]12 | – | inactive
COc1cc(/C=C/C(=O)CC(=O)/C=C/c2ccc(O)c(OC)c2)ccc1O | -0.648% (inactive) | –
Cc1[nH]cnc1CN1CCc2c(c3ccccc3n2C)C1=O | 0.15% (inactive) | –
CN1CCN(c2cc3c(nn2)Oc2ccccc2N3C)CC1 | -7.68% (inactive) | –
CC1(C)S[C@@H]2[C@H](NC(=O)[C@H](N)c3ccc(O)cc3)C(=O)N2[C@H]1C(=O)O | -19.5% (inactive) | –
CC1(C)[C@@H](O[C@H]2O[C@H](C(=O)O)[C@@H](O)[C@H](O)[C@H]2O[C@@H]2O[C@H](C(=O)O)[C@@H](O)[C@H](O)[C@H]2O)CC[C@]2(C)[C@H]3C(=O)C=C4[C@@H]5C[C@@](C)(C(=O)O)CC[C@]5(C)CC[C@@]4(C)[C@]3(C)CC[C@@H]12 | -13% (inactive) | –
Cc1cc(O)c2ccccc2c1O | -26.8% (inactive) | –
CC[C@H]1OC(=O)[C@H](C)[C@@H](O[C@H]2C[C@@](C)(OC)[C@@H](O)[C@H](C)O2)[C@H](C)[C@@H](O[C@@H]2O[C@H](C)C[C@H](N(C)C)[C@H]2O)[C@](C)(O)C[C@@H](C)C(=O)[C@H](C)[C@@H](O)[C@]1(C)O | – | inactive
C[C@H](O)[C@H](O)[C@H]1CNc2nc(N)[nH]c(=O)c2N1 | 9.58% (inactive) | –
CC1(C)C[C@@H]1C(=O)N/C(=C\CCCCSC[C@H](N)C(=O)O)C(=O)O | – | inactive
CCCC(=O)OC[C@@H](OC(=O)CCC)[C@@H](OC(=O)CCC)[C@H](Cn1c2nc(=O)[nH]c(=O)c-2nc2cc(C)c(C)cc21)OC(=O)CCC | -21.2% (inactive) | –
COc1cc(NC(C)CCCN)c2ncccc2c1 (configuration not stated) | 2.61% [at 20.6 µM] (inactive) | –
CC[C@H]1OC(=O)[C@H](C)C(=O)[C@H](C)[C@@H](O[C@@H]2O[C@H](C)C[C@H](N(C)C)[C@H]2O)[C@](C)(OC)C[C@@H](C)C(=O)[C@H](C)[C@H]2N(CCCCn3cnc(-c4cccnc4)c3)C(=O)O[C@]12C | – | inactive
COc1cc(CNC(=O)CCCC/C=C/C(C)C)ccc1O | -17.7% (inactive) | –
O=C(O)Cc1ccc(-c2ccccc2)cc1 | -0.963% [at 20.6 µM] (inactive) | –
CN1CC(=O)N/C1=N/C(=O)Nc1cccc(Cl)c1 | -13.3% (inactive) | –
Clc1ccccc1-c1nc(-c2ccncc2)no1 | -11.6% (inactive) | –

Compound | activity, negative = inhibition | Potency
CN(C)[C@@H]1C(=O)C(C(=O)NCN2CCCC2)=C(O)[C@@]2(O)C(=O)C3=C(O)c4c(O)cccc4[C@@](C)(O)C3C[C@@H]12 (some centres not stated) | – | inactive
C=CCN1C(=O)C(CC(C)C)NC1=S (configuration not stated) | – | inactive
O=C(O)c1cc(O)c(O)c(O)c1 | -26.4% (inactive) | –
c1ccc2sc(SN3CCOCC3)nc2c1 | -16.7% (inactive) | –
O=C(O)[C@H](O)[C@@H](O)[C@H](O)[C@H](O)CO | – | inactive
COC(=O)C1=C(C)NC(C)=C(C(=O)OCC(C)C)C1c1ccccc1[N+](=O)[O-] (configuration not stated) | -24.9% (inactive) | –
Oc1c(Br)cc(Br)c2cccnc12 | -24.4% (inactive) | –
Nc1cc(-c2ccncc2)c[nH]c1=O | 2.99% (inactive) | –
Cc1onc(-c2c(F)cccc2Cl)c1C(=O)N[C@@H]1C(=O)N2[C@@H]1SC(C)(C)[C@@H]2C(=O)O | – | inactive
NC(=O)C(c1ccccc1)(c1ccccc1)[C@@H]1CCN(CCc2ccc3c(c2)CCO3)C1 | -22.1% (inactive) | –
O=C1CN(/N=C/c2ccc([N+](=O)[O-])o2)C(=O)N1 | -6.02% (inactive) | –
COc1ccc(-c2cc(=S)ss2)cc1 | -19.3% (inactive) | –
CCCCC1C(=O)N(c2ccccc2)N(c2ccc(O)cc2)C1=O (configuration not stated) | -12.8% [at 20.6 µM] (inactive) | –
CCCOC(=O)c1ccc(O)cc1 | -14.9% (inactive) | –
CCCCCCOc1ccccc1C(N)=O | -8.37% (inactive) | –
CCCCCCCCCCCCCCCC(=O)OC(C)C | -22.9% (inactive) | –
CO/N=C(\C(=O)N[C@@H]1C(=O)N2C(C(=O)O)=C(COC(C)=O)CS[C@H]12)c1csc(N)n1 (stereo in doubt) | 3.04% (inactive) | –
O=c1[nH]c2ccccc2n1CCCN1CCN(C(c2ccccc2)c2ccccc2)CC1 | 4.57% (inactive) | –
